Test results published in the supplement of paper PMC3334620.
The full ranking holds about 33,000 sequences; the median of “E-score (-0.5 to 0.5)” is about -0.012, and the highest 2% start at about 0.27. This is one part of a sample in which the highest values are shown more often than they occur.

The sequences below were run against T1, Vhr1 (UniProt P40522) (assay: PBM E-score (8-mer binding enrichment) (E-score (-0.5 to 0.5)); higher = stronger / more preferred TF binding). Conditions: protein concentration: 200 nM; construct: GST-full length.
T1 sequence: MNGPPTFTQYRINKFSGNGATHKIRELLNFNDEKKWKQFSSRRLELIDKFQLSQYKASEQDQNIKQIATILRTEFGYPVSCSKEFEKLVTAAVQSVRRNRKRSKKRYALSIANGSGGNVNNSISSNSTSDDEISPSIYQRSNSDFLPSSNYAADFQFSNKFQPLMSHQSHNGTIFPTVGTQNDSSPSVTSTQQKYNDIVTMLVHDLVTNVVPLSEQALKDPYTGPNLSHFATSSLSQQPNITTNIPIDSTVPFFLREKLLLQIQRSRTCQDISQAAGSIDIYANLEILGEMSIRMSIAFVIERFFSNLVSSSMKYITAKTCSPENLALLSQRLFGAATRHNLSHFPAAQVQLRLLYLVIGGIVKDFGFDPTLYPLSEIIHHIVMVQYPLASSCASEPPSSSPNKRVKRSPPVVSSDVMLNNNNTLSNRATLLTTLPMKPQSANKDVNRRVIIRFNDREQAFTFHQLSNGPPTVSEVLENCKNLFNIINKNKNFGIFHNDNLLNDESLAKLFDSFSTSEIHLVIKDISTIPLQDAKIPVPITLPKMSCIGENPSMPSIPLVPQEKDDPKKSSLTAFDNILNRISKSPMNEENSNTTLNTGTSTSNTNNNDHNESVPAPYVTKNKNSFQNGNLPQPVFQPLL
In short: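 E-scores (a modified Wilcoxon-Mann-Whitney statistic) were assigned by the Universal PBM Analysis Suite to every ungapped eight-base word pooled with its reverse complement. The input came from universal all-10-mer Agilent arrays made double-stranded by primer extension and probed with GST-tagged yeast transcription factors at about 100-200 nM. Fluorescent anti-GST detected bound protein, and masliner normalised the scans.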

Row | Sequence | PBM E-score
1 | ATTCTATC | -0.154
2 | CGTGATTA | 0.236
3 | ACTCAACA | 0.289
4 | CTGATTGA | 0.177
5 | AATATCAA | 0.0811
6 | ACAGTACT | 0.0536
7 | AGTACACA | 0.284
8 | CGGCTAAC | -0.0152
9 | GGACTAAA | -0.248
10 | AGCGGGGA | -0.0182
11 | CTCACGCC | 0.239
12 | ACGTTGGA | 0.0766
13 | GGAATACA | 0.0161
14 | CGGCTCGC | 0.0809
15 | AACAGGAT | -0.0425
16 | CAAACAGG | 0.0517
17 | CAGTACTC | 0.117
18 | AGAGCGCT | -0.249
19 | GCAGTGGC | 0.0117
20 | CGCAATCC | -0.0979
21 | CCGCCCCA | 0.349
22 | ACACTGCC | 0.281

Row | Sequence | PBM E-score
23 | ATGATTGG | 0.178
24 | CAGTTACG | -0.125
25 | ACTAAACG | -0.0382
26 | ACCTACGT | -0.0787
27 | CTGCAGAA | 0.0335
28 | GATCATCC | 0.141
29 | ATGACTTA | 0.349
30 | GCTGAATA | 0.00091
31 | GATGAGTA | 0.382
32 | AGGGGCGC | 0.0808
33 | AGACCTCT | -0.143
34 | ATTATTGC | -0.0063
35 | CGTATACG | 0.107
36 | ACTCAGTA | 0.281
37 | AAGAATGG | -0.12
38 | ATATCATA | 0.216
39 | ACTCGCCG | 0.306
40 | AGCCATTC | -0.00524
41 | GAATCAAC | 0.247
42 | GAAGATAA | -0.0175
43 | CGGAGTAC | 0.0632
44 | AGTTGCAT | -0.0357

Row | Sequence | PBM E-score
45 | ATTCATCC | 0.0498
46 | CACACACA | 0.276
47 | GACGAGTC | 0.276
48 | CACGAATA | 0.066
49 | CTGAGTTC | 0.0461
50 | TAGTCGCA | 0.309
51 | GAAGATCA | -0.185
52 | ACGACTAA | 0.194
53 | GGTGATTA | 0.285
54 | ACTCGCCT | 0.0445
55 | ACTGACTC | 0.421
56 | TATGGGCA | 0.131
57 | AGGACTAA | 0.054
58 | CACCCGCC | 0.329
59 | ATTGAGTA | 0.308
60 | CTCATGAC | 0.326
61 | AGACTCAC | 0.399
62 | AACGACTC | 0.292
63 | ATAGGCCA | -0.159
64 | AGCAACTG | 0.00583
65 | GATATGCA | -0.0288
66 | CGCGGGCC | 0.187

Row | Sequence | PBM E-score
67 | AGTCATGA | 0.466
68 | ACTATAGC | 0.00988
69 | CGGAGGAC | 0.00537
70 | CATGATCC | 0.213
71 | AAGATCAG | 0.0101
72 | AACACACG | 0.00318
73 | ACTTGGGA | -0.155
74 | GCCTAACA | 0.026
75 | CACTGCGG | 0.213
76 | AACAGACC | 0.0701
77 | ACCATGTA | 0.261
78 | GGTGCACA | 0.0381
79 | ACCATGTC | 0.144
80 | CTCTCATC | -0.131
81 | CACGAGTC | 0.324
82 | CGTCACAC | -0.021
83 | GCGAATCA | 0.345
84 | TCTGCCAA | -0.205
85 | CCTCATTC | -0.0181
86 | AATCACAT | 0.17
87 | CCCCTACG | -0.139
88 | ATGATACC | 0.124

Row | Sequence | PBM E-score
89 | GAGATTCA | 0.0192
90 | ACGTATCC | -0.194
91 | ACATTGAC | 0.0886
92 | GATAGTCA | 0.357
93 | GTCACAGA | 0.157
94 | TAGACTCA | 0.221
95 | AATATATA | 0.157
96 | ACGGTAAT | -0.0641
97 | ATCATGAG | 0.235
98 | ACGTGTTC | -0.219
99 | ACTCATAA | 0.164
100 | ACGTTGCA | -0.0853
101 | CCAGGACA | -0.0732
102 | GACTCGCC | 0.276
103 | CAGAAATG | -0.168
104 | CTGATTTC | -0.00794
105 | AGACTCCG | 0.225
106 | CCTCCCCA | 0.28
107 | CAAAATCC | 0.096
108 | CCGGTCCG | 0.112
109 | CAGACGGC | -0.0191
